Screens as filed in PubChem.
Rows were chosen to be rich in hits. Some 1.1% of all compounds tested hit in one or more screens of this group.
Pin1 inh = blocks the human prolyl isomerase Pin1 | Pin1 FP peptide displacement, HiFluor488, 10 min | Q13526 | AID 504891 | 390,000 tested, 0.009% active | Potency, µM (highest dose often 115 µM), for the others: at the highest dose activity, negative = inhibition, hits mostly inhibitors; active = well fitted inhibition curve with a large enough effect in the polarisation, with a control signal flat, not every such curve was filed as active; inconclusive = small, poorly fitted or top-dose-only effect, or effect the other way, or a change in a side signal; inactive = no such curve, though single readings can be large or run the other way; the % refers to the polarisation
Target sequence (Q13526 whole entry, looked up): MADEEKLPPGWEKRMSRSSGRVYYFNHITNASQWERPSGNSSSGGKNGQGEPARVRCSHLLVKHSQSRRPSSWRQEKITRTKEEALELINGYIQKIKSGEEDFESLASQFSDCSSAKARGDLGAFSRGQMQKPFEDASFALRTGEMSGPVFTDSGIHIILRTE
GLS inhibitor = glutaminase GLS (human) inhibition | GLS enzymatic activity, qHTS titration | Potency, µM (highest dose often 45.5 µM), without a hit: top-dose activity change, negative = inhibition, actives largely listed as inhibitors | 410,000 tested, 0.21% active | AID 624170
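Glutamate formation by hKGA was monitored fluorometrically using coupled glutamate oxidase, HRP and Amplex Red. Substrate was added as 1 mM L-glutamine solution; incubation was 30 min at RT after an initial read.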
VDR inh = blocks the human vitamin D receptor. P11473. VDR-SRC2-3 peptide fluorescence polarization, 2 h. Potency, µM, inactives show max response, negative = inhibition, actives largely listed as inhibitors. 400,000 tested, 0.93% active
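The screen uses fluorescence polarization to detect compounds that interfere with recruitment of the SRC2-3 coactivator peptide to VDR; plates are read after 2 h at room temperature.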
Tb PFK block = inhibitors of T. brucei phosphofructokinase | O15648 | T. brucei PFK, ADP-Glo luminescence | Potency, µM (titrated, usually from 57.5 µM), inactives show top-dose activity, negative = inhibition, most hits filed as inhibitors | 330,000 tested, 0.17% active;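 note: 0% = uninhibited 1x PFK enzyme wells and -100% = no-enzyme wells; nearly all actives have a fitted effect of over 60% in size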
Target sequence (O15648 whole entry, looked up): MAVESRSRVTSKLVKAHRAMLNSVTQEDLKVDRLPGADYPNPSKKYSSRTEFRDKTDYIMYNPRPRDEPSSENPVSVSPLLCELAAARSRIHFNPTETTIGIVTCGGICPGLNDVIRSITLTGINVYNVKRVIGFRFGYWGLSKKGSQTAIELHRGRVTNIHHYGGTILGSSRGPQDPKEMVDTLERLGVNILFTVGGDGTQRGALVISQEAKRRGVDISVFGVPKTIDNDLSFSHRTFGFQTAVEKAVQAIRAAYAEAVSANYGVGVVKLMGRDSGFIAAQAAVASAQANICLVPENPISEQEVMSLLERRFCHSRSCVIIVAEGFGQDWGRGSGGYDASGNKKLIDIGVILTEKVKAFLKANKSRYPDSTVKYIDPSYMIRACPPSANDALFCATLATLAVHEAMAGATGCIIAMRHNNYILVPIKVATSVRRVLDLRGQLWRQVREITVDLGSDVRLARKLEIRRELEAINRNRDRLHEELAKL
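In TEA buffer at pH 8.0 with 5 mM MgCl2, enzyme (1.25 nM) converted F6P (0.5 mM) and ATP (0.1 mM) for 45 min at room temperature. ADP product was read by luciferase luminescence.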
Tb PGK inh = inhibitors of T. brucei phosphoglycerate kinase; AID 602233; 380,000 tested, 0.043% active; PGK/GAPDH coupled, Kinase-Glo luminescence, 60 min; Potency, µM (doses to about 57.5 µM), for inactives: at the top dose activity change, negative = inhibition, most hits filed as inhibitors; note: nearly all actives have a fitted effect of over 60% in size
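Luminescent ATP detection (Kinase-Glo Plus) follows a 60-minute room-temperature incubation, with wells lacking PGK as controls. Buffer: 100 mM TEA (pH 7.6), 5 mM MgCl2, 0.01% Tween-20. Coupling enzyme GAPDH (100 nM final) supplies unstable 1,3-BPG in-well.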
Active calls of the source: *; i = inactive; ? = inconclusive; nt = no result shown; ! = not confirmed by another sample; [ ] = dose if it differs, or a comment. Unless noted, calls come from the whole dose curve; as a rule, active = well fitted curve in the direction sought with a large enough effect; inconclusive = small, poorly fitted or top-dose-only effect, or another doubt; inactive = no such curve, though single readings can be large; an effect the other way counts as inactive or inconclusive. Unless noted, % is set by controls: 0 for no effect and ±100 for the full control effect; potency is the fitted concentration of half-maximal effect.

SMILES	Pin1 inh	GLS inhibitor	VDR inh	Tb PFK block	Tb PGK inh
CC1CC1C(=O)Nc1nc(-c2ccccn2)cs1 (stereo unspecified)	-12.0%	-19.2%	79.4µM*	-1.0%	-3.3%
O=S(=O)(NCC(c1ccc2c(c1)OCO2)N1CCOCC1)c1ccc(Br)cc1 (stereo unspecified)	-7.0%	-1.5%	-9.0%	4.1%	-8.6%
COc1cccc(C2C(C(=O)OC(C)C)=C(C)N=c3s/c(=C\c4ccc(C(=O)O)cc4)c(=O)n32)c1 (stereo unspecified)	-2.2%	-2.5%	89.1µM*	2.3%	-5.4%
Cc1ccc(S(=O)c2snnc2C)cc1 (stereo unspecified)	-0.2%	0.0%	1.2%	0.2%	3.8%
O=c1oc2ccc3ccccc3c2cc1-c1nnc(Nc2cccc(C(F)(F)F)c2)s1	?	3.2%	-10.4%	nt	nt
N#C/C(=C/c1ccc(N2CCCCCC2)o1)c1cccc(F)c1	?	7.7%	44.7µM*	-16.2%	6.3%
CC(C)(C)c1cnnn1-c1ccc(C(=O)CCl)cc1	0.1%	4.1%	79.4µM*	1.8%	-3.9%
Cc1ccc(O)c(N=Cc2sc3ccccc3c2Cl)c1	-0.5%	11.2µM*	-6.2%	-4.0%	-8.3%
Cc1cc(C)c2nc(N3CCCN(C(=O)c4ccco4)CC3)c(C#N)cc2c1	6.3%	nt	79.4µM*	0.7%	2.3%
CCOC(=O)C(C#N)(Cc1ccc2ccccc2n1)Cc1ccc2ccccc2n1	3.7%	-5.6%	23.4%	nt	-4.6%
Cc1nc(N2CCN(C(=O)c3ccco3)CC2)c(C#N)c2c1CCCC2	1.7%	-1.7%	-14.5%	-1.7%	-2.1%
O=C(NO)c1ccccc1	nt	49.2%[99.4 µM]	nt	nt	nt
Cc1[nH]c(=O)[nH]c(=S)c1C(=O)Nc1ccc(Cl)c(Cl)c1	-5.8%	1.78µM*	4.9%	nt	-6.7%
C=CCNC(=O)C(C#N)c1nc2ccccc2nc1N1CCCCCC1 (stereo unspecified)	?	0.2%	6.4%	3.4%	-1.7%
COc1ccc2c(c1)c1c(c(=O)n(-c3cc(Cl)ccc3C)c(=O)n1Cc1ccc(F)cc1)n2C	-1.7%	8.6%	28.2%	nt	2.3%
O=C(c1ccc2nc(-c3ccco3)c(-c3ccco3)nc2c1)N1CCN(c2ccccc2)CC1	?	6.9%	-0.3%	-0.8%	-1.8%
COc1ccc(OC)c(C2CC(=O)N3CN(c4cccc(Cl)c4)CSC3=C2C#N)c1 (stereo unspecified)	-0.4%	-21.5%	50.1µM*	-29.4%	-9.0%
CN(C)c1ccc(-c2c(C3C4C=CCCC4(C)C(=O)N3Cc3ccccc3)ccc3ccccc23)cc1 (stereo unspecified)	16.2%	nt	-21.0%	nt	nt
C=C1CCC(O)C/C1=C/C=C1\CCC[C@]2(C)[C@@H]([C@H](C)/C=C/[C@H](C)C(C)C)CC[C@@H]12 (stereo partly specified)	nt	0.0%	50.1µM*	nt	nt
CNC(=O)/C=C1\NC(C)(C)Cc2c1ccc1ccccc21	-9.1%	-8.5%	79.4µM*	-2.7%	-2.1%
COc1ccc(C(c2c(N)[nH]c(=S)[nH]c2=O)c2c(N)[nH]c(=S)[nH]c2=O)cc1	-8.8%	11.2µM*	-23.1%	-1.4%	i
Cc1nn(-c2ccccc2)c(C)c1C1C(C#N)=C(N)Oc2n[nH]c(C)c21 (stereo unspecified)	-1.4%	20µM*	7.0%	-4.4%	4.8%
CCOC(=O)c1c(NC(=O)CSc2nc(-c3ccc(OC)cc3)cc(C(F)(F)F)n2)sc(C)c1C	-15.3%	-1.5%	79.4µM*	nt	i
CC1=C(/C=C/C(C)=C/C=C/C(C)=C/C(=O)O)C(C)(C)CCC1O (stereo unspecified)	nt	nt	70.8µM*	nt	nt
O=C(O)c1cccc(N/N=C/c2ccc(OC(F)(F)F)cc2)c1	-15.1%	1.4%	-1.4%	0.9%	-2.9%
SMILES	Pin1 inh	GLS inhibitor	VDR inh	Tb PFK block	Tb PGK inh
CCC(C)C1OC2(C=CC1C)CC1CC(C/C=C(\C)C(OC3CC(OC)C(OC4CC(OC)C(NC(C)=O)C(C)O4)C(C)O3)C(C)/C=C/C=C3\COC4C(O)C(C)=CC(C(=O)O1)C34O)O2 (stereo unspecified) (tested in a mixture with another compound)	nt	-2.3%	nt	nt	nt
O=C(CSc1n[nH]c(Cc2ccccc2)n1)Nc1ccccc1Br	3.1%	-3.5%	1.0%	-10.1%	-0.9%
Cc1ccccc1C(=O)Oc1cc(N)n(S(C)(=O)=O)n1	-4.1%	0.0%	2.6%	-4.5%	i
C/C(CC(=O)Nc1ccc2ccccc2c1)=N\NC(=O)c1ccc(O)c(O)c1	?	6.31µM*	5.9%	1.1%	-1.9%
Cc1noc(C)c1-c1nc(NCCN2CCOCC2)c2ccccc2n1	nt	nt	-14.6%	nt	nt
CN(C)CCOC(=O)c1ccc2[nH]c3c(c2c1)CSCC3	-3.5%	17.9%	-4.3%	0.2%	-7.4%
O=C1C(c2ccccc2)=[N+]([O-])c2ccccc21	-6.6%	-10.1%	3.98µM*	-11.8%	-8.1%
COc1cccc(-c2cncnc2Nc2ccc(F)cc2)c1	nt	nt	50.1µM*	nt	nt
CCc1cnc2c(c1SC(C(C)=O)C(=O)N(C)C)c(=O)n(C)c(=O)n2C (stereo unspecified)	0.0%	0.4%	14.3%	nt	-4.7%
CCCCCCC(=O)N(O)C1CC(=O)N(c2ccc(F)cc2)C1=O (stereo unspecified)	-0.8%	-13.3%	39.8µM*	-8.9%	-1.5%
CS(=O)(=O)c1cc([N+](=O)[O-])c(Sc2nc3ccccc3[nH]2)c([N+](=O)[O-])c1	2.4%	-3.7%	35.5µM*	?	3.9%
COC1=CC(=O)C=C(OC)C1=O	-7.6%	-11.2%	22.4µM*	nt	3.5%
COc1ccc(CCNC(=O)c2ccc3nc(-c4ccco4)c(-c4ccco4)nc3c2)cc1OC	?	-14.5%	79.4µM*	?	1.0%
COCC(C)NC(=O)CCS(=O)(=O)c1nc(-c2ccc(OC)cc2)cc(C(F)(F)F)n1 (stereo unspecified)	5.0%	2.8%	79.4µM*	-9.5%	1.5%
COC(=O)C1(C(=O)OC)CC2=C[C@H](CC2=O)Cc2ccccc2[C@@H]1C[N+](=O)[O-]	nt	nt	50.1µM*!	nt	nt
Oc1ccc(COc2cccc3ccccc23)c2cccnc12	nt	nt	nt	-4.2%	nt
O=C(O)CCc1ccc(-c2ccccc2)o1	-1.9%	7.7%	20µM*	8.1%	-12.8%
Cc1ccc(Nc2nc3ccccc3s2)cc1	-2.0%	25.9%	-6.3%	-0.5%	1.9%
CCOC(=O)c1[nH]c2ccc(OC)cc2c1NS(=O)(=O)c1ccc(Cl)s1	4.6%	7.08µM*	-19.8%	2.8%	4.9%
COc1ccc(/C=C/C(=O)c2ccc3c(c2)OCCO3)cc1[N+](=O)[O-]	9.6%	-1.0%	-26.6%	0.6%	-2.9%
COc1ccc(OC)c(C2CC(=O)N3CN(c4ccccc4F)CSC3=C2C#N)c1 (stereo unspecified)	0.4%	1.6%	35.5µM*	-16.4%	-4.4%
O=C1CC(NC2CCN(C(=O)c3cccc(F)c3)CC2)C(=O)N1 (stereo unspecified)	-11.9%	11.2µM*	-7.8%	?	-0.7%
